Laboratory results as given in PubChem BioAssay (NCI).
The panel holds about 79,000 compounds, 15% with a hit somewhere; the sample as a whole holds those more often. Activity calls are given as the source filed them. Cut-off read from the data, not from the text of the source: active = growth inhibition above about 70%; inactive = the rest.

Legend:
[1] = NCI Yeast Anticancer Drug Screen. Data for the rad52 strain (AID 147);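 note: 0% = growth of vehicle-treated control cultures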; details: S. cerevisiae rad52 mutant growth inhibition, stronger effect = higher value
Procedure, shortened: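 Vehicle-treated cultures served as the reference for growth inhibition of compound-exposed yeast bearing a DNA repair mutation.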

[2] = NCI Yeast Anticancer Drug Screen. Data for the wt1 strain (AID 149);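 note: 0% = growth of vehicle-treated wt1 cultures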; details: S. cerevisiae wt1 strain (SPY 50644) growth inhibition, stronger effect = higher value
Procedure, shortened: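 Using yeast strain wt1, compound-induced growth inhibition was determined against vehicle-treated cultures.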

[3] = NCI Yeast Anticancer Drug Screen. Data for the rad50EPP+ strain (AID 151);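 note: 0% = growth of vehicle-treated control cultures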; details: S. cerevisiae rad50 mutant strain, stronger effect = higher value
Procedure, shortened: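 In this screen, rad50EPP+ yeast were exposed to compounds. Growth inhibition was scored against vehicle-treated controls.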

[4] = NCI Yeast Anticancer Drug Screen. Data for the mgt1 strain (AID 153); details: S. cerevisiae mgt1 mutant growth inhibition, stronger effect = higher value
Procedure, shortened: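 mgt1 strain exposed; growth vs vehicle control recorded as inhibition.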

[5] = NCI Yeast Anticancer Drug Screen. Data for the rad50 strain (AID 155);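 note: 0% = growth of vehicle-only cultures of the same strain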; details: S. cerevisiae rad50 strain growth inhibition, stronger effect = higher value
Procedure, shortened: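 Relative growth inhibition (compound vs vehicle) was measured in yeast with a defined repair-gene alteration.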

[6] = NCI Yeast Anticancer Drug Screen. Data for the mec2-1 strain (AID 157); details: S. cerevisiae mec2-1 strain, stronger effect = higher value
Procedure, shortened: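 Vehicle-treated cultures served as reference for growth inhibition of compound-exposed mec2-1 yeast.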

[7] = NCI Yeast Anticancer Drug Screen. Data for the rad14 strain (AID 159);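 note: 0% = growth of vehicle-treated control cultures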; details: S. cerevisiae rad14 strain growth inhibition, stronger effect = higher value
Procedure, shortened: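 Screen for anticancer potential: a yeast strain altered in DNA damage repair is grown with compound, and reduced growth is quantified against vehicle controls.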

[8] = NCI Yeast Anticancer Drug Screen. Data for the sgs1 mgt1 strain (AID 161);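 note: 0% = growth of cultures given vehicle only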; details: S. cerevisiae sgs1 mgt1 strain, stronger effect = higher value
Procedure, shortened: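 Mutant yeast exposed to compound; growth scored against vehicle-only wells.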

[9] = NCI Yeast Anticancer Drug Screen. Data for the CLN2oe strain (AID 163);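 note: 0% = growth of vehicle-only control cultures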; details: S. cerevisiae CLN2oe strain, stronger effect = higher value
Procedure, shortened: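 Inhibition relative to vehicle-treated yeast is reported. Cells: strain with genetic alteration in cell-cycle control, grown with compound.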

[10] = NCI Yeast Anticancer Drug Screen. Data for the cln2 rad14 strain (AID 165);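 note: 0% = growth equal to vehicle treated cultures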; details: S. cerevisiae cln2 rad14 strain, stronger effect = higher value
Procedure, shortened: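 Each compound was tested on cln2 rad14 yeast. Inhibition of growth was calculated against vehicle-exposed controls.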

[11] = NCI Yeast Anticancer Drug Screen. Data for the bub3 strain (AID 167); details: S. cerevisiae bub3 mutant strain, stronger effect = higher value
Procedure, shortened: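 Screening used yeast with an engineered genetic alteration affecting cell cycle control. Compound-exposed cultures were compared with vehicle cultures, and reduced growth was taken as inhibition.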

[12] = NCI Yeast Anticancer Drug Screen. Data for the wt2 strain (AID 169);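 note: 0% = growth of vehicle-treated yeast cultures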; details: S. cerevisiae wt2 strain growth inhibition, stronger effect = higher value
Procedure, shortened: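 Inhibition of yeast growth was determined after compound treatment, normalised to controls receiving only vehicle.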

[13] = NCI Yeast Anticancer Drug Screen. Data for the mlh1 strain (AID 171);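 note: 0% = growth of vehicle-treated control cultures of the same strain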; details: S. cerevisiae mlh1 strain growth inhibition, stronger effect = higher value
Procedure, shortened: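 Vehicle-normalised growth inhibition of a repair- or checkpoint-altered yeast strain following compound treatment.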

[14] = NCI Yeast Anticancer Drug Screen. Data for the sgs1 strain (AID 173);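 note: 0% = growth of vehicle-only control cultures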; details: S. cerevisiae sgs1 mutant, stronger effect = higher value
Procedure, shortened: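 Screen format: yeast with repair or checkpoint alterations, compound exposure, growth read relative to vehicle.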

[15] = NCI Yeast Anticancer Drug Screen. Data for the mlh1 rad18 strain (AID 175); details: S. cerevisiae mlh1 rad18 strain growth inhibition, stronger effect = higher value
Procedure, shortened: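 Vehicle-treated cultures served as the reference for growth inhibition in a yeast strain carrying DNA damage repair alterations exposed to each compound.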

[16] = NCI Yeast Anticancer Drug Screen. Data for the rad18 strain (AID 177); details: S. cerevisiae rad18 mutant growth inhibition, stronger effect = higher value
Procedure, shortened: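 Test articles were incubated with altered yeast defective in DNA damage repair. Results are given as inhibition of growth versus vehicle.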

[17] = at 5.0 µM (retest, dose inferred, filed as 0.5)
[18] = at 50.0 µM (retest, dose inferred, filed as 5.0)

Measured: growth inhibition

Oc1ccc(C2(c3ccc(O)cc3)CCCC2)cc1
inactive: [1]; at 1.2 µM -31% | [1]; at 3.7 µM -23% | [1]; at 11.0 µM 15% | [2]; at 1.2 µM -41% | [2]; at 3.7 µM -21% | [2]; at 11.0 µM 10% | [3]; at 1.2 µM -40% | [3]; at 3.7 µM -50% | [3]; at 11.0 µM -44% | [3]; at 33.0 µM -50% | [3]; at 100.0 µM -4% | [4]; at 1.2 µM -23% | [4]; at 3.7 µM -6% | [4]; at 11.0 µM 37% | [5]; at 1.2 µM 3% | [5]; at 3.7 µM 4% | [5]; [17] 16% | [5]; at 11.0 µM 34% | [6]; at 1.2 µM -26% | [6]; at 3.7 µM -16% | [6]; [17] 8% | [6]; at 11.0 µM 32% | [7]; at 1.2 µM 1% | [7]; at 3.7 µM -16% | [7]; at 11.0 µM 29% | [8]; [17] 9% | [8]; [18] 53% | [9]; at 1.2 µM -12% | [9]; at 3.7 µM 16% | [9]; at 11.0 µM 48% | [10]; [17] 44% | [11]; at 1.2 µM -24% | [11]; at 3.7 µM -22% | [11]; [17] 16% | [11]; at 11.0 µM 27% | [12]; at 1.2 µM -54% | [12]; at 3.7 µM -30% | [12]; at 11.0 µM -18% | [13]; at 1.2 µM -33% | [13]; at 3.7 µM -26% | [13]; at 11.0 µM 46% | [14]; at 1.2 µM -20% | [14]; at 3.7 µM -17% | [14]; at 11.0 µM 11% | [15]; [17] 35% | [16]; at 1.2 µM -11% | [16]; at 3.7 µM 7% | [16]; at 11.0 µM 60%
active: [1]; at 33.0 µM 98% | [1]; at 100.0 µM 98% | [2]; at 33.0 µM 98% | [2]; at 100.0 µM 98% | [4]; at 33.0 µM 97% | [4]; at 100.0 µM 98% | [5]; at 33.0 µM 98% | [5]; [18] 99% | [5]; at 50.0 µM 90.5% | [5]; at 100.0 µM 98% | [6]; at 33.0 µM 98% | [6]; [18] 99% | [6]; at 50.0 µM 93.2% | [6]; at 100.0 µM 98% | [7]; at 33.0 µM 98% | [7]; at 100.0 µM 98% | [8]; at 50.0 µM 92.1% | [9]; at 33.0 µM 99% | [9]; at 100.0 µM 98% | [10]; [18] 99% | [10]; at 50.0 µM 89.5% | [11]; at 33.0 µM 98% | [11]; [18] 98% | [11]; at 50.0 µM 92.1% | [11]; at 100.0 µM 98% | [12]; at 33.0 µM 98% | [12]; at 100.0 µM 98% | [13]; at 33.0 µM 98% | [13]; at 100.0 µM 98% | [14]; at 33.0 µM 98% | [14]; at 100.0 µM 98% | [15]; [18] 99% | [15]; at 50.0 µM 90% | [16]; at 33.0 µM 98% | [16]; at 100.0 µM 98%
